Source: PubChem BioAssay (NCATS)
Results filed as inconclusive are left out. Activity calls are given as the source filed them. The call rests on the fitted dose curve; in most records, active means well fitted curve in the direction sought with a large enough effect; inconclusive means small, poorly fitted or top-dose-only effect, or another doubt; inactive means no such curve, though single readings can be large; an effect the other way counts as inactive or inconclusive.

Experiments:
[1] = HPAF-II 24hr Apoptosis Induction qHTS against the NCATS CANVASS Library (AID 1347356)
In short: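 Cells seeded at 500 per well, then compounds pin-transferred in an 11-point concentration series. After 24 hours at 37 degrees C, Caspase-Glo 3/7 was added and luminescence measured following 15 min at room temperature.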

[2] = HEK293 18hr Apoptosis Induction qHTS against the NCATS CANVASS Library (AID 1347357)
In short: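 Luminescent caspase-3/7 signal is measured in HEK293 cells exposed for 18 hours to an 11-point concentration series; doxorubicin serves as the plate control.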

[3] = HPAF-II 12hr Apoptosis Induction qHTS against the NCATS CANVASS Library (AID 1347358)
In short: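 Cells plated at 500 per well are dosed with compound and incubated 12 hours at 37 degrees C. Caspase-Glo 3/7 reagent is added and, after 15 min at room temperature, luminescence proportional to caspase activity is measured.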

[4] = HEK293 24hr Apoptosis Induction qHTS against the NCATS CANVASS Library (AID 1347359)
In short: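 HEK293 cells, 500 per well, exposed to an 11-point compound series for 24 hours at 37 degrees C. Caspase 3/7 activity read by Caspase-Glo luminescence (DEVD substrate) after 15 min at room temperature.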

[5] = HPAF-II 18hr Apoptosis Induction qHTS against the NCATS CANVASS Library (AID 1347360)
In short: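 Apoptosis was scored as caspase-3/7 activity in HPAF-II pancreatic cancer cells treated 18 hours with an 11-point concentration series.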

[6] = HEK293 12hr Apoptosis Induction qHTS against the NCATS CANVASS Library (AID 1347361)
In short: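 Apoptosis in HEK293 was scored as caspase-3/7 luminescence following 12 h treatment with a compound concentration series in qHTS format.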

[7] = tested on: NAD(P)H diaphorase (Clostridium kluyveri); assay: Diaphorse counterscreen qHTS: Assay Interference Panel against the NCATS CANVASS Library (AID 1347362)
In short: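 Clostridium kluyveri diaphorase in PBS + 0.01% Tween-20 preincubated 15 min with compounds. Resazurin and NADH then added for 5 min at room temperature in the dark; resorufin fluorescence read (ex 525, em 598).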

[8] = molecular target: Luciferin 4-monooxygenase (Photinus pyralis) (UniProt P08659); assay: Firefly luciferase counterscreen qHTS: Assay Interference Panel against the NCATS CANVASS Library (AID 1347363)
Luciferin 4-monooxygenase (Photinus pyralis), sequence (P08659 whole entry, looked up): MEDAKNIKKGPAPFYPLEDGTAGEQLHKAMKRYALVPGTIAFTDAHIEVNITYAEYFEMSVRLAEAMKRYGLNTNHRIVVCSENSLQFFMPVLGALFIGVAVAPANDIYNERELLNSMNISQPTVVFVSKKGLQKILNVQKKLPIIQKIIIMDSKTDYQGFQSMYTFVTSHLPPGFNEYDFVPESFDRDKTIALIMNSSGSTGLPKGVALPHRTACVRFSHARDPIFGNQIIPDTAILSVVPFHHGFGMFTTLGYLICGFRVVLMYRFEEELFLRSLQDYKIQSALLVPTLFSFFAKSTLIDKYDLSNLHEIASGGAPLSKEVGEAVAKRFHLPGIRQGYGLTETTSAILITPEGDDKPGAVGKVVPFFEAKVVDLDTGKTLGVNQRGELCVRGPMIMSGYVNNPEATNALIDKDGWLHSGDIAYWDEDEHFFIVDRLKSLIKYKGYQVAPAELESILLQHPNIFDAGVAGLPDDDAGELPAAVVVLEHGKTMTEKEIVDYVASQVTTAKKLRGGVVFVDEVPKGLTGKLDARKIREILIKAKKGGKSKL
In short: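 Purified P. pyralis luciferase (0.04 ug/mL, 4x reagent) added to Tris-acetate buffer with 0.013 mM D-luciferin, 0.013 mM ATP and 13.3 mM Mg-acetate; compounds preincubated 15 min, then luminescence read after 5 min, RT.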

[9] = KB-8-5-11 Cancer Cell Toxicity qHTS against the NCATS CANVASS Library (AID 1347364); settings: KB-8-5-11 MDR cells viability, CellTiter-Glo, 72 h; at 46.1 µM (top of the series); further: nearly all actives have a fitted effect of over 75% in size
In short: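 Terse: KB-8-5-11, 500 cells/well, 72 hr, 37C/5% CO2, 11-pt titration, CellTiter-Glo readout; confirmatory runs ± 1uM tariquidar in medium.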

[10] = KB-3-1 Cancer Cell Toxicity qHTS against the NCATS CANVASS Library (AID 1347366); settings: KB-3-1 viability, CellTiter-Glo luminescence, 72 h; at 46.1 µM (top of the series); further: nearly all actives have a fitted effect of over 75% in size
In short: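 Seed KB-3-1 cells at 500/well in DMEM with 10% FBS, add compounds, incubate 72 hr at 37C and 5% CO2, then add CellTiter-Glo and read luminescence after 10 minutes.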

[11] = qHTS for ATAD5 Agonist screened against the NCATS CANVASS Library (AID 1347367);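 further: luciferase reporter driven by ATAD5 which rises upon DNA damage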
In short: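 Step one plated reporter cells and let them acclimate 5hr. Step two pinned compounds with MMS as positive and 0.46% DMSO as negative control. After 16hr incubation, fluorescence viability then luminescence were read.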

[12] = MCF7 Cancer Cell Toxicity qHTS against the NCATS CANVASS Library (AID 1347369); settings: MCF7 viability, ATP luminescence (CellTiter-Glo), 72 h; at 46 µM (top of the series)
In short: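 Cytotoxicity is measured by ATP content: MCF7 cells at 500 per well receive an 11-point compound series and, after 72 hr at 37C, are lysed with CellTiterGlo for luminescence.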

[13] = qHTS for ATAD5 Antagonist screened against the NCATS CANVASS Library (AID 1347370);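 further: HEK293T cells carrying an ATAD5 luciferase reporter co-treated with 10 µM 5-fluorouridine; nearly all actives have a fitted effect of over 65% in size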
In short: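 Compounds (11-point) co-dosed with 10 µM 5-FUrd for 16 h at 37 °C onto HEK293T-ATAD5 luciferase reporter cells. Viability measured by CellTiter-Fluor fluorescence, then ATAD5 reporter signal by luminescence.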

[14] = J3T Cancer Cell Toxicity qHTS against the NCATS CANVASS Library (AID 1347371);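 further: J3T is a canine glioma cancer cell line seeded at 500 cells per well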
In short: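 Luminescence from CellTiterGlo, reporting cellular ATP, serves as the viability measure after 72 hr compound treatment of J3T canine glioma cells seeded at 500 cells/well.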

[15] = molecular target: Nuclear receptor subfamily 1 group I member 3 (Homo sapiens) (UniProt Q14994); assay: qHTS for Constitutive Androstane Receptor (CAR) Antagonist screened against the NCATS CANVASS Library (AID 1347372);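 further: cells stimulated with 50 nM CITCO agonist so inhibition reflects antagonism; luciferase from CYP2B6 promoter reporter driven by hCAR in HepG2 cells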
Nuclear receptor subfamily 1 group I member 3 (Homo sapiens), sequence (Q14994 whole entry, looked up): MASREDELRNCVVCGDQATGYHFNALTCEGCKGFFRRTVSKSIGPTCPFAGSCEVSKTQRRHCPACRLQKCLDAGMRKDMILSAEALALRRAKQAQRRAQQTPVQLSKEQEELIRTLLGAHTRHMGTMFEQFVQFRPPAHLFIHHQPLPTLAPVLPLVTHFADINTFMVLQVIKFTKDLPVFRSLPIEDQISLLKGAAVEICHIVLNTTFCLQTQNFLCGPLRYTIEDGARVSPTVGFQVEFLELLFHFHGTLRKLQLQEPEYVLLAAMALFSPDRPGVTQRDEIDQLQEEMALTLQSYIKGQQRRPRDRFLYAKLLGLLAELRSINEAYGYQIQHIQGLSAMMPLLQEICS
In short: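 Luminescence readout (ONE-Glo, 30 min RT) of CYP2B6-2.2kb reporter in HepG2-hCAR cells after 24hr, 37C treatment with compound against 50 nM CITCO; CellTiter-Fluor viability read beforehand.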

[16] = molecular target: Nuclear receptor subfamily 1 group I member 3 (Homo sapiens) (UniProt Q14994); assay: qHTS for Constitutive Androstane Receptor (CAR) Agonist screened against the NCATS CANVASS Library (AID 1347373);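 further: every well also contained 1.5 µM PK11195 alongside the test compound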
In short: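 Cells were plated and allowed to attach for 4hr, then dosed with compound in an 11-point series alongside 1.5uM PK11195. After 24hr at 37C, viability was measured fluorometrically and CAR-driven CYP2B6 reporter luminescence was recorded.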

[17] = 10-beta competent E. coli microbial cell viability qHTS against the NCATS CANVASS Library (AID 1347376)
In short: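 Bacterial suspension diluted to 0.2 OD was dosed with compounds, 11-point series, then held overnight at 37C. BacTiter-Glo reagent was added, and after 20 min at room temperature ATP-dependent luminescence was measured.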

[18] = qHTS for H2AX Agonists against the NCATS CANVASS Library (AID 1347378);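 further: phospho-H2AX S139 level in CHO-K1 lysates by TR-FRET emission ratio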
In short: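 Following overnight seeding, CHO-K1 cells are incubated with a concentration series of compound for 3 hr at 37C (final DMSO 0.76%). Cells are then lysed, detection antibodies added, and emission ratio 665/620 nm recorded after 24 hr at room temperature.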

[19] = qHTS for Inflammasome Signaling Inhibitors: IL-1-beta AlphaLISA screen against the NCATS CANVASS Library (AID 1347379);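 further: human THP-1 cells primed with LPS then triggered with ATP; secreted IL-1B measured as AlphaLISA emission at 615 nm; lower signal means less IL-1B release which is the wanted effect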
In short: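 Secreted IL-1B from human THP-1 cells quantified by AlphaLISA 16 hr after compound addition (final up to 57.5 uM). A 1 hr compound pretreatment preceded inflammasome activation with 250 ng/mL LPS plus 1.25 mM ATP (final).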

[20] = qHTS for Antimalaria activity screened against the NCATS CANVASS Library (AID 1347380);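 further: Plasmodium falciparum strain Dd2 asexual parasites grown in red blood cells; nearly all actives have a fitted effect of over 40% in size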
In short: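 Compounds are titrated over 11 concentrations onto Dd2 parasite cultures (0.3% parasitemia, 2.5% hematocrit). Growth over 72 h at 37C in low oxygen is measured as SYBR Green DNA fluorescence after lysis.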

Measured: outcome

CN1CCC[C@@H]1c1cccnc1
inactive: all assays above
